Assay results reported in PMC5540273 (PLoS ONE, 2017).

Test system: MST1R
Conditions: concentration: 1 μM, replicates: in singlicate; n = 1
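Also: KINOMEscan kinase panel screen.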

| Structure (SMILES) | %Inh |
| --- | --- |
| CCn1c(-c2cccnc2O)nc2cnccc21 [SB-736715] | 0% |
| Cl.Oc1ccc(-c2nc(-c3ccccc3)[nH]c2-c2ccncc2)cc1 [SB-428218] | 0% |
| CC(=O)Nc1nc2cnc(Nc3cc(NC(=O)c4cccc(CCC#N)c4)ccc3C)nc2s1 | 21% |
| O=S(=O)(c1ccc(-c2ccnc3[nH]ccc23)cc1)N1CCCC1 [GSK846226] | 16% |
| CN1C(=O)C(Nc2ccc(Cl)c(C(=O)O)c2)=C(c2ccc(Cl)cc2)C1=O [SB-404290] | 19% |
| Fc1cc(Cl)ccc1Nc1ccnc2cc(I)ccc12 [GW551191] | 82% |
| O=c1cc(N2CCOCC2)nc2n(Cc3cccc(Cl)c3Cl)ccn12 [GSK2286295] | 25% |
| Cn1ccc2ncnc(Oc3ccc(NC(=O)Nc4ccccc4)cc3)c21 | 10% |
| COc1cc(Nc2nccc(N3CCC(NC(=O)Nc4cc(C)ccc4C)C3)n2)cc(OC)c1OC (stereo not drawn) [GSK1379762] | 52% |
| CC(C)(C)c1ccc(C(=O)Nc2cn3cc(Cl)ccc3n2)cc1 | 5% |
| COc1ccccc1CNC(=O)c1cc(C(=O)c2ccccc2C)c[nH]1 [GSK364507] | 36% |
| O=C(O)COc1ncnc2cc(-c3ccc4[nH]ncc4c3)sc12 | 25% |
| CS(=O)(=O)c1ccc(-c2nc3n(c2-c2ccncc2)CCC3)cc1 [SKF-105942] | 19% |
| Cc1c(Cn2ccn3c(=O)cc(N4CCOCC4)nc23)cccc1C(F)(F)F [GSK2289044] | 27% |
| O=C(Nc1n[nH]c2cc(-c3cccc(F)c3F)ccc12)C1CC1 [SB-733894] | 6% |
| Cc1csc(-c2nc(Nc3ccncc3)c3ccccc3n2)n1 [GW869640] | 11% |
| Cl.NC(=O)c1cccc(Nc2nccc(Nc3ccc(Oc4cccc(Cl)c4)c(Cl)c3)n2)c1 [GW659008] | 0% |
| O=C1NC(=O)C(N2CCc3ccccc32)=C1c1ccccc1Cl [SB-373598] | 7% |

| Structure (SMILES) | %Inh |
| --- | --- |
| COC(=O)c1c(-c2ccccc2)c2cc(C(=O)O)ccc2c(=O)n1Cc1ccccc1 | 19% |
| Cc1cc(-c2ccc3c(c2)CC[C@@H](N[C@@H](C)c2ccccc2)C3)cnc1N.Cl [GW412617] | 38% |
| Nc1ncnc2[nH]c(-c3ccccc3)nc12 [AH5015] | 3% |
| O=C(Nc1n[nH]c2nc(-c3nccs3)c(Br)cc12)C1CC1 [SB-742251] | 18% |
| Cc1ccccc1-n1cnc2c(N)ncnc21 [SKF-97510] | 0% |
| Clc1cc(Cl)cc(Nc2ccnc(Nc3cc(Cl)cc(Cl)c3)n2)c1 [GSK175726] | 14% |
| Cn1ccc2ncnc(Oc3ccc(Nc4nc5ccccc5[nH]4)cc3)c21 | 18% |
| CCCc1ccc(S(=O)(=O)NC2CCN(c3ccnc(Nc4ccc(F)cc4)n3)C2)cc1 (stereo not drawn) [GSK1379715] | 7% |
| COc1cc2nccc(Nc3ccc(NC(=O)c4ccc(C)cc4)c(O)c3)c2cc1OC.Cl [GW440132] | 0% |
| CCn1c(-c2ccccn2)nc2cnccc21 [SB-736398] | 47% |
| Cl.O=C(Nc1cccc(-c2nn3ncccc3c2-c2ccnc(Nc3cccnc3)n2)c1)c1c(F)cccc1F [GSK312879] | 26% |
| Cc1ccc(NC(=O)Nc2cccc(Cl)c2)cc1-c1ccc(C(=O)Nc2ccncc2)cc1 [GSK1398468] | 34% |
| O=C(Nc1ccc2c(c1)OCO2)NC1CCN(c2ccnc(Nc3ccc(F)cc3)n2)C1 (stereo not drawn) [GSK1379724] | 35% |
| COc1ccc(Nc2nccc(NCCNC(=O)Nc3ccccc3F)n2)cc1 [GSK1379901] | 16% |
| COc1ccc(Nc2nccc(-c3cccc(NC(=O)c4cc5cc(F)ccc5[nH]4)c3)n2)cc1 [GSK1229782] | 31% |
| Cc1cc(N2Cc3ccccc3C2)nc(Nc2ccc(S(=O)(=O)N3CCOCC3)cc2)n1.Cl [GSK1669917] | 0% |
| COc1ccc(CNC(=O)NC2CCN(c3ccnc(Nc4cc(OC)c(OC)c(OC)c4)n3)C2)cc1 (stereo not drawn) [GSK1379748] | 29% |
| Cc1ccc(-c2cc(-c3c[nH]nc3-c3ccccn3)ccn2)cc1 [GW684088] | 13% |

Test system: T1, MST1
T1 construct: gene STK4
Conditions: concentration: 1 μM, replicates: in singlicate; n = 1

| Structure (SMILES) | %Inh |
| --- | --- |
| CCn1c(-c2cccnc2O)nc2cnccc21 [SB-736715] | 0% |
| Cl.Oc1ccc(-c2nc(-c3ccccc3)[nH]c2-c2ccncc2)cc1 [SB-428218] | 10% |
| CC(=O)Nc1nc2cnc(Nc3cc(NC(=O)c4cccc(CCC#N)c4)ccc3C)nc2s1 | 5% |
| O=S(=O)(c1ccc(-c2ccnc3[nH]ccc23)cc1)N1CCCC1 [GSK846226] | 0% |
| CN1C(=O)C(Nc2ccc(Cl)c(C(=O)O)c2)=C(c2ccc(Cl)cc2)C1=O [SB-404290] | 12% |
| Fc1cc(Cl)ccc1Nc1ccnc2cc(I)ccc12 [GW551191] | 0% |
| O=c1cc(N2CCOCC2)nc2n(Cc3cccc(Cl)c3Cl)ccn12 [GSK2286295] | 0% |
| Cn1ccc2ncnc(Oc3ccc(NC(=O)Nc4ccccc4)cc3)c21 | 0% |
| COc1cc(Nc2nccc(N3CCC(NC(=O)Nc4cc(C)ccc4C)C3)n2)cc(OC)c1OC (stereo not drawn) [GSK1379762] | 13% |
| CC(C)(C)c1ccc(C(=O)Nc2cn3cc(Cl)ccc3n2)cc1 | 0% |
| COc1ccccc1CNC(=O)c1cc(C(=O)c2ccccc2C)c[nH]1 [GSK364507] | 0% |
| O=C(O)COc1ncnc2cc(-c3ccc4[nH]ncc4c3)sc12 | 73% |
| CS(=O)(=O)c1ccc(-c2nc3n(c2-c2ccncc2)CCC3)cc1 [SKF-105942] | 0% |
| Cc1c(Cn2ccn3c(=O)cc(N4CCOCC4)nc23)cccc1C(F)(F)F [GSK2289044] | 1% |
| O=C(Nc1n[nH]c2cc(-c3cccc(F)c3F)ccc12)C1CC1 [SB-733894] | 0% |
| Cc1csc(-c2nc(Nc3ccncc3)c3ccccc3n2)n1 [GW869640] | 18% |
| Cl.NC(=O)c1cccc(Nc2nccc(Nc3ccc(Oc4cccc(Cl)c4)c(Cl)c3)n2)c1 [GW659008] | 15% |
| O=C1NC(=O)C(N2CCc3ccccc32)=C1c1ccccc1Cl [SB-373598] | 87% |

| Structure (SMILES) | %Inh |
| --- | --- |
| COC(=O)c1c(-c2ccccc2)c2cc(C(=O)O)ccc2c(=O)n1Cc1ccccc1 | 0% |
| Cc1cc(-c2ccc3c(c2)CC[C@@H](N[C@@H](C)c2ccccc2)C3)cnc1N.Cl [GW412617] | 1% |
| Nc1ncnc2[nH]c(-c3ccccc3)nc12 [AH5015] | 100% |
| O=C(Nc1n[nH]c2nc(-c3nccs3)c(Br)cc12)C1CC1 [SB-742251] | 3% |
| Cc1ccccc1-n1cnc2c(N)ncnc21 [SKF-97510] | 0% |
| Clc1cc(Cl)cc(Nc2ccnc(Nc3cc(Cl)cc(Cl)c3)n2)c1 [GSK175726] | 0% |
| Cn1ccc2ncnc(Oc3ccc(Nc4nc5ccccc5[nH]4)cc3)c21 | 8% |
| CCCc1ccc(S(=O)(=O)NC2CCN(c3ccnc(Nc4ccc(F)cc4)n3)C2)cc1 (stereo not drawn) [GSK1379715] | 0% |
| COc1cc2nccc(Nc3ccc(NC(=O)c4ccc(C)cc4)c(O)c3)c2cc1OC.Cl [GW440132] | 1% |
| CCn1c(-c2ccccn2)nc2cnccc21 [SB-736398] | 29% |
| Cl.O=C(Nc1cccc(-c2nn3ncccc3c2-c2ccnc(Nc3cccnc3)n2)c1)c1c(F)cccc1F [GSK312879] | 17% |
| Cc1ccc(NC(=O)Nc2cccc(Cl)c2)cc1-c1ccc(C(=O)Nc2ccncc2)cc1 [GSK1398468] | 1% |
| O=C(Nc1ccc2c(c1)OCO2)NC1CCN(c2ccnc(Nc3ccc(F)cc3)n2)C1 (stereo not drawn) [GSK1379724] | 0% |
| COc1ccc(Nc2nccc(NCCNC(=O)Nc3ccccc3F)n2)cc1 [GSK1379901] | 0% |
| COc1ccc(Nc2nccc(-c3cccc(NC(=O)c4cc5cc(F)ccc5[nH]4)c3)n2)cc1 [GSK1229782] | 16% |
| Cc1cc(N2Cc3ccccc3C2)nc(Nc2ccc(S(=O)(=O)N3CCOCC3)cc2)n1.Cl [GSK1669917] | 0% |
| COc1ccc(CNC(=O)NC2CCN(c3ccnc(Nc4cc(OC)c(OC)c(OC)c4)n3)C2)cc1 (stereo not drawn) [GSK1379748] | 0% |
| Cc1ccc(-c2cc(-c3c[nH]nc3-c3ccccn3)ccn2)cc1 [GW684088] | 0% |
